From PubChem BioAssay AID1159580 (chemical genetic matrix, 2015)
Among all 5,500 compounds or so, about 2,000 (36%) were called active. Roughly 18% stayed inconclusive and do not appear here. No stated cut-off is given here; in the data, active means normalized growth mostly below about 0.91 (no sharp cut-off); inconclusive means no clear call, values can overlap the other calls; inactive means mostly above about 0.92. This is one part of the list.

Experiment: chemical genetic growth profiling, strain panel (AID 1159580);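 further: tested at 20 µM; growth read once vehicle control cultures reached saturation at 30 °C; 1 = growth at the plate median or of vehicle wells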
Conditions: growth OD

Measured: normalized growth

Nc1nccs1
active: S. cerevisiae deletion strains, locus YER155C, strain BEM2 (second series), stronger effect = lower value 0.841 | S. cerevisiae deletion strains, locus YOR270C, strain vph1, stronger effect = lower value 0.638
inactive: S. cerevisiae deletion strains, locus YAL021C, strain ccr4, stronger effect = lower value 0.994 | S. cerevisiae deletion strains, locus YAL026C, strain drs2, stronger effect = lower value 0.993 | S. cerevisiae deletion strains, locus YAL030W, strain snc1, stronger effect = lower value 0.995 | S. cerevisiae deletion strains, locus YBL061C, strain skt5, stronger effect = lower value 0.995 | S. cerevisiae deletion strains, locus YBR009C, strain hhf1, stronger effect = lower value 0.987 | S. cerevisiae deletion strains, locus YBR021W, strain FUR4, stronger effect = lower value 1.03 | S. cerevisiae deletion strains, locus YBR023C, strain chs3, stronger effect = lower value 0.991 | S. cerevisiae deletion strains, locus YBR171W, strain sec66, stronger effect = lower value 0.975 | S. cerevisiae deletion strains, locus YBR229C, strain ROT2, stronger effect = lower value 0.949 | S. cerevisiae deletion strains, locus YBR231C, strain swc5, stronger effect = lower value 0.973 | S. cerevisiae deletion strains, locus YBR279W, strain paf1, stronger effect = lower value 1 | S. cerevisiae deletion strains, locus YCL011C, strain gbp2, stronger effect = lower value 1.02 | S. cerevisiae deletion strains, locus YCL016C, strain dcc1, stronger effect = lower value 0.989 | S. cerevisiae deletion strains, locus YCL029C, strain bik1, stronger effect = lower value 0.98 | S. cerevisiae deletion strains, locus YCL061C, strain MRC1, stronger effect = lower value 0.978 | S. cerevisiae deletion strains, locus YCL069W, strain vba3, stronger effect = lower value 0.988 | S. cerevisiae deletion strains, locus YCR088W, strain abp1, stronger effect = lower value 0.992 | S. cerevisiae deletion strains, locus YDL005C, strain med2, stronger effect = lower value 0.985 | S. cerevisiae deletion strains, locus YDL035C, strain GPR1, stronger effect = lower value 1.01 | S. cerevisiae deletion strains, locus YDL040C, strain nat1, stronger effect = lower value 0.986 | S. cerevisiae deletion strains, locus YDL074C, strain BRE1, stronger effect = lower value 0.96 | S. cerevisiae deletion strains, locus YDL101C, strain DUN1, stronger effect = lower value 0.974 | S. cerevisiae deletion strains, locus YDL134C, strain PPH21, stronger effect = lower value 0.983 | S. cerevisiae deletion strains, locus YDL185W, strain tfp1, stronger effect = lower value 0.984 | S. cerevisiae deletion strains, locus YDL192W, strain arf1, stronger effect = lower value 0.983 | S. cerevisiae deletion strains, locus YDR001C, strain nth1, stronger effect = lower value 1 | S. cerevisiae deletion strains, locus YDR069C, strain doa4, stronger effect = lower value 0.95 | S. cerevisiae deletion strains, locus YDR101C, strain arx1, stronger effect = lower value 0.941 | S. cerevisiae deletion strains, locus YDR137W, strain rgp1, stronger effect = lower value 0.998 | S. cerevisiae deletion strains, locus YDR159W, strain sac3, stronger effect = lower value 0.953 | S. cerevisiae deletion strains, locus YDR162C, strain NBP2, stronger effect = lower value 0.996 | S. cerevisiae deletion strains, locus YDR195W, strain ref2 0.958 | S. cerevisiae deletion strains, locus YDR297W, strain sur2, stronger effect = lower value 0.997 | S. cerevisiae deletion strains, locus YDR318W, strain mcm21, stronger effect = lower value 0.989 | S. cerevisiae deletion strains, locus YDR334W, strain swr1, stronger effect = lower value 0.997 | S. cerevisiae deletion strains, locus YDR335W, strain msn5, stronger effect = lower value 0.978 | S. cerevisiae deletion strains, locus YDR388W, stronger effect = lower value 0.991 | S. cerevisiae deletion strains, locus YDR392W, strain spt3, stronger effect = lower value 0.945 | S. cerevisiae deletion strains, locus YDR502C, strain sam2, stronger effect = lower value 0.983 | S. cerevisiae deletion strains, locus YEL003W, strain gim4, stronger effect = lower value 0.997 | S. cerevisiae deletion strains, locus YEL037C, strain rad23, stronger effect = lower value 0.987 | S. cerevisiae deletion strains, locus YEL061C, strain CIN8 (second series), stronger effect = lower value 0.991 | S. cerevisiae deletion strains, locus YEL061C, strain CIN8, stronger effect = lower value 0.984 | S. cerevisiae deletion strains, locus YER015W, strain faa2, stronger effect = lower value 0.991 | S. cerevisiae deletion strains, locus YER016W, strain bim1, stronger effect = lower value 1.01 | S. cerevisiae deletion strains, locus YER110C, stronger effect = lower value 0.986 | S. cerevisiae deletion strains, locus YER111C, strain swi4, stronger effect = lower value 0.986 | S. cerevisiae deletion strains, locus YER155C, strain BEM2, stronger effect = lower value 1 | S. cerevisiae deletion strains, locus YER167W, strain BCK2, stronger effect = lower value 0.995 | S. cerevisiae deletion strains, locus YFR010W, strain ubp6, stronger effect = lower value 0.991 | S. cerevisiae deletion strains, locus YGL078C, strain dbp3, stronger effect = lower value 1.01 | S. cerevisiae deletion strains, locus YGL086W, strain mad1, stronger effect = lower value 0.953 | S. cerevisiae deletion strains, locus YGL167C, strain pmr1, stronger effect = lower value 0.981 | S. cerevisiae deletion strains, locus YGL173C, strain kem1, stronger effect = lower value 0.99 | S. cerevisiae deletion strains, locus YGL227W, strain vid30, stronger effect = lower value 0.991 | S. cerevisiae deletion strains, locus YGL240W, strain doc1, stronger effect = lower value 0.96 | S. cerevisiae deletion strains, locus YGL248W, strain PDE1, stronger effect = lower value 0.974 | S. cerevisiae deletion strains, locus YGL253W, strain hxk2, stronger effect = lower value 1.01 | S. cerevisiae deletion strains, locus YGR135W, strain pre9, stronger effect = lower value 1.06 | S. cerevisiae deletion strains, locus YGR229C, strain SMI1, stronger effect = lower value 1.01 | S. cerevisiae deletion strains, locus YGR252W, strain gcn5, stronger effect = lower value 1.09 | S. cerevisiae deletion strains, locus YHR013C, strain ard1, stronger effect = lower value 1.02 | S. cerevisiae deletion strains, locus YHR027C, strain rpn1, stronger effect = lower value 0.994 | S. cerevisiae deletion strains, locus YHR030C, strain SLT2, stronger effect = lower value 1 | S. cerevisiae deletion strains, locus YHR079C, strain IRE1 (second series), stronger effect = lower value 0.989 | S. cerevisiae deletion strains, locus YHR094C, strain hxt1, stronger effect = lower value 0.984 | S. cerevisiae deletion strains, locus YHR129C, strain ARP1, stronger effect = lower value 0.987 | S. cerevisiae deletion strains, locus YHR142W, strain chs7, stronger effect = lower value 1.02 | S. cerevisiae deletion strains, locus YHR200W, strain rpn10, stronger effect = lower value 0.984 | S. cerevisiae deletion strains, locus YIL066C, strain RNR3, stronger effect = lower value 0.953 | S. cerevisiae deletion strains, locus YIL073C, strain SPO22, stronger effect = lower value 1.04 | S. cerevisiae deletion strains, locus YIL125W, strain kgd1, stronger effect = lower value 0.989 | S. cerevisiae deletion strains, locus YIR030C, strain dcg1, stronger effect = lower value 0.988 | S. cerevisiae deletion strains, locus YJL092W, strain hpr5, stronger effect = lower value 0.969 | S. cerevisiae deletion strains, locus YJL095W, strain BCK1 (second series), stronger effect = lower value 0.998 | S. cerevisiae deletion strains, locus YJL095W, strain BCK1, stronger effect = lower value 0.934 | S. cerevisiae deletion strains, locus YJL115W, strain asf1, stronger effect = lower value 0.998 | S. cerevisiae deletion strains, locus YJL129C, strain trk1, stronger effect = lower value 0.978 | S. cerevisiae deletion strains, locus YJL134W, strain LCB3, stronger effect = lower value 0.99 | S. cerevisiae deletion strains, locus YJL154C, strain vps35, stronger effect = lower value 0.993 | S. cerevisiae deletion strains, locus YJL164C, strain tpk1, stronger effect = lower value 0.997 | S. cerevisiae deletion strains, locus YJL166W, strain qcr8, stronger effect = lower value 0.961 | S. cerevisiae deletion strains, locus YJL168C, strain set2, stronger effect = lower value 0.988 | S. cerevisiae deletion strains, locus YJL187C, strain SWE1 (second series), stronger effect = lower value 0.947 | S. cerevisiae deletion strains, locus YJL187C, strain SWE1, stronger effect = lower value 0.998 | S. cerevisiae deletion strains, locus YJR043C, strain POL32, stronger effect = lower value 0.985 | S. cerevisiae deletion strains, locus YKL009W, strain mrt4, stronger effect = lower value 0.985 | S. cerevisiae deletion strains, locus YKL068W, stronger effect = lower value 0.981 | S. cerevisiae deletion strains, locus YKL085W, strain MDH1 (second series), stronger effect = lower value 0.981 | S. cerevisiae deletion strains, locus YKL085W, strain MDH1, stronger effect = lower value 0.981 | S. cerevisiae deletion strains, locus YKL160W, strain elf1, stronger effect = lower value 0.98 | S. cerevisiae deletion strains, locus YKL190W, strain CNB1, stronger effect = lower value 0.992 | S. cerevisiae deletion strains, locus YKR001C, strain vps1, stronger effect = lower value 0.985 | S. cerevisiae deletion strains, locus YKR026C, strain gcn3, stronger effect = lower value 0.995 | S. cerevisiae deletion strains, locus YKR091W, strain srl3, stronger effect = lower value 0.998 | S. cerevisiae deletion strains, locus YLL001W, strain dnm1, stronger effect = lower value 0.947 | S. cerevisiae deletion strains, locus YLL026W, stronger effect = lower value 0.993 | S. cerevisiae deletion strains, locus YLL041C, strain sdh2, stronger effect = lower value 0.991 | S. cerevisiae deletion strains, locus YLR027C, strain aat2, stronger effect = lower value 0.988 | S. cerevisiae deletion strains, locus YLR039C, strain RIC1, stronger effect = lower value 0.929 | S. cerevisiae deletion strains, locus YLR058C, strain SHM2, stronger effect = lower value 0.974 | S. cerevisiae deletion strains, locus YLR102C, strain apc9, stronger effect = lower value 0.996 | S. cerevisiae deletion strains, locus YLR221C, strain rsa3, stronger effect = lower value 0.992 | S. cerevisiae deletion strains, locus YLR258W, strain gsy2, stronger effect = lower value 1 | S. cerevisiae deletion strains, locus YLR262C, strain YPT6 (second series), stronger effect = lower value 0.939 | S. cerevisiae deletion strains, locus YLR262C, strain YPT6, stronger effect = lower value 0.929 | S. cerevisiae deletion strains, locus YLR268W, strain sec22, stronger effect = lower value 0.968 | S. cerevisiae deletion strains, locus YLR320W, strain mms22, stronger effect = lower value 1 | S. cerevisiae deletion strains, locus YLR330W, strain CHS5, stronger effect = lower value 0.993 | S. cerevisiae deletion strains, locus YLR342W, strain FKS1 (second series), stronger effect = lower value 1.03 | S. cerevisiae deletion strains, locus YLR342W, strain FKS1, stronger effect = lower value 0.975 | S. cerevisiae deletion strains, locus YLR357W, strain rsc2, stronger effect = lower value 0.945 | S. cerevisiae deletion strains, locus YLR370C, strain arc18, stronger effect = lower value 0.991 | S. cerevisiae deletion strains, locus YLR371W, strain rom2, stronger effect = lower value 0.999 | S. cerevisiae deletion strains, locus YLR384C, strain iki3, stronger effect = lower value 0.976 | S. cerevisiae deletion strains, locus YLR418C, strain cdc73, stronger effect = lower value 1.03 | S. cerevisiae deletion strains, locus YML016C, strain PPZ1, stronger effect = lower value 0.984 | S. cerevisiae deletion strains, locus YML032C, strain rad52, stronger effect = lower value 0.984 | S. cerevisiae deletion strains, locus YML120C, strain ndi1, stronger effect = lower value 0.99 | S. cerevisiae deletion strains, locus YML124C, strain tub3, stronger effect = lower value 0.985 | S. cerevisiae deletion strains, locus YMR058W, strain fet3, stronger effect = lower value 0.988 | S. cerevisiae deletion strains, locus YMR078C, strain ctf18, stronger effect = lower value 0.979 | S. cerevisiae deletion strains, locus YMR125W, strain sto1, stronger effect = lower value 0.988 | S. cerevisiae deletion strains, locus YMR129W, stronger effect = lower value 0.996 | S. cerevisiae deletion strains, locus YMR205C, strain PFK2, stronger effect = lower value 0.983 | S. cerevisiae deletion strains, locus YMR223W, strain ubp8, stronger effect = lower value 1.04 | S. cerevisiae deletion strains, locus YMR231W, strain pep5, stronger effect = lower value 0.99 | S. cerevisiae deletion strains, locus YMR307W, strain GAS1, stronger effect = lower value 1.07 | S. cerevisiae deletion strains, locus YNL067W, strain RPL9B, stronger effect = lower value 0.954 | S. cerevisiae deletion strains, locus YNL071W, strain lat1, stronger effect = lower value 1 | S. cerevisiae deletion strains, locus YNL128W, strain TEP1, stronger effect = lower value 1.01 | S. cerevisiae deletion strains, locus YNL209W, strain ssb2, stronger effect = lower value 0.991 | S. cerevisiae deletion strains, locus YNL233W, strain BNI4, stronger effect = lower value 0.96 | S. cerevisiae deletion strains, locus YNL248C, strain rpa49, stronger effect = lower value 1.02 | S. cerevisiae deletion strains, locus YNL250W, strain rad50, stronger effect = lower value 0.989 | S. cerevisiae deletion strains, locus YNL271C, strain bni1, stronger effect = lower value 0.978 | S. cerevisiae deletion strains, locus YNL298W, strain CLA4, stronger effect = lower value 0.999 | S. cerevisiae deletion strains, locus YNL307C, strain MCK1, stronger effect = lower value 0.988 | S. cerevisiae deletion strains, locus YNL322C, strain KRE1 (second series), stronger effect = lower value 0.985 | S. cerevisiae deletion strains, locus YNR049C, strain mso1, stronger effect = lower value 0.987 | S. cerevisiae deletion strains, locus YNR052C, strain pop2, stronger effect = lower value 0.998 | S. cerevisiae deletion strains, locus YOL006C, strain TOP1, stronger effect = lower value 0.899 | S. cerevisiae deletion strains, locus YOL012C, strain htz1 0.795 | S. cerevisiae deletion strains, locus YOL147C, strain pex11, stronger effect = lower value 0.993 | S. cerevisiae deletion strains, locus YOR001W, strain rrp6, stronger effect = lower value 0.983 | S. cerevisiae deletion strains, locus YOR061W, strain CKA2, stronger effect = lower value 0.958 | S. cerevisiae deletion strains, locus YOR069W, strain VPS5, stronger effect = lower value 0.99 | S. cerevisiae deletion strains, locus YOR070C, strain gyp1, stronger effect = lower value 0.999 | S. cerevisiae deletion strains, locus YOR080W, strain dia2, stronger effect = lower value 0.977 | S. cerevisiae deletion strains, locus YOR083W, strain WHI5, stronger effect = lower value 0.971 | S. cerevisiae deletion strains, locus YOR106W, strain vam3, stronger effect = lower value 0.955 | S. cerevisiae deletion strains, locus YOR136W, strain idh2, stronger effect = lower value 0.988 | S. cerevisiae deletion strains, locus YOR144C, strain elg1, stronger effect = lower value 0.992 | S. cerevisiae deletion strains, locus YOR184W, strain ser1, stronger effect = lower value 0.914 | S. cerevisiae deletion strains, locus YOR265W, strain rbl2, stronger effect = lower value 0.997 | S. cerevisiae deletion strains, locus YOR290C, strain snf2, stronger effect = lower value 0.945 | S. cerevisiae deletion strains, locus YOR316C, strain cot1, stronger effect = lower value 0.979 | S. cerevisiae deletion strains, locus YPL051W, strain arl3, stronger effect = lower value 0.965 | S. cerevisiae deletion strains, locus YPL078C, strain atp4, stronger effect = lower value 0.969 | S. cerevisiae deletion strains, locus YPL106C, strain sse1, stronger effect = lower value 0.958 | S. cerevisiae deletion strains, locus YPL240C, strain hsp82, stronger effect = lower value 0.994 | S. cerevisiae deletion strains, locus YPR119W, strain clb2, stronger effect = lower value 0.988 | S. cerevisiae deletion strains, locus YPR141C, strain kar3, stronger effect = lower value 0.973 | S. cerevisiae deletion strains, locus YPR163C, strain tif3, stronger effect = lower value 0.985 | S. cerevisiae deletion strains, locus YPR167C, strain met16, stronger effect = lower value 0.993 | S. cerevisiae deletion strains, strain wtn01, stronger effect = lower value 1.01 | S. cerevisiae strains, strain wild type, stronger effect = lower value 0.984
